We go through 69 compounds from PubChem BioAssay AID686978 (National Center for Advancing Translational Sciences (NCATS), 2013).

About 64,000 (15%) of roughly 420,000 compounds were called active. Another 27% or so got no clear call; they are omitted. Calls come from the whole dose curve; as a rule, active = well fitted inhibition curve with a large enough effect; inconclusive = small, poorly fitted or top-dose-only effect; inactive = flat fitted curve, though single readings scatter. The list is a sample of the results. A call without a number means that no potency is given here.
Potency is the fitted concentration of half-maximal effect.

The experiment can be described thus: qHTS for Inhibitors of human tyrosyl-DNA phosphodiesterase 1 (TDP1): qHTS in cells in absence of CPT. Note: nearly all actives have a fitted effect of over 55% in size. The note with it: DT40 Tdp1-/- hTDP1 cells, no CPT, ATP luminescence, 48 h; activity change, negative = growth inhibition: at 46.2 µM (top of the series). Summed up:
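A cellular qHTS used chicken DT40 cells lacking endogenous Tdp1 but carrying stably transfected human TDP1. Compounds were applied without camptothecin, and cell growth kinetics were judged by ATP-dependent luminescence after ≥48 hr.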
Consider `CC(C)n1c(SCC(=O)Nc2ccccc2N2CCCCC2)nc2c1c(=O)n(C)c(=O)n2C`, for which the Potency was 23.1 µM (active).
The entry for `Cc1nc(-c2ccccc2)sc1-c1nnc(C2CC2)o1` is “inactive”; for `Cc1ccc(NC(=O)Cc2nc(COC(=O)C(C)NS(=O)(=O)c3ccc(C)cc3)cs2)cc1` (centres undefined) it is “inactive”.
Next, `COC(=O)C1C(=O)NCC1c1ccc(C)cc1` (centres undefined): “inactive”; `Cn1cccc1C(=O)N1CCC2(CC1)CN(c1cccc(-c3ccccc3)c1)C2`: 16.4 µM (active).
The entry for `Cn1c(=N)n(CC(O)c2ccccc2)c2ccccc21` (centres undefined) is “inactive”.
On to `O=C(O)c1ccccc1/C=N/Nc1ccc(S(=O)(=O)Nc2ccc(Cl)cc2)cc1[N+](=O)[O-]`, for which the Potency entry is “inactive”.
With `Cc1ccc(NC(=O)COC(=O)CN2CCCCCC2=O)c(C)c1`, the Potency entry was “inactive”.
Consider `C=CCn1c(SCC(=O)/C(C#N)=C(\C)N)nc2sc(C)c(C)c2c1=O`, for which the Potency entry was “inactive”.
Next, `O=C(Nc1cccc(F)c1)c1coc(=O)c(Br)c1`: 2.31 µM (active); `CC(=O)Nc1ccc(N2C(=O)CCC2=O)cc1C`: “inactive”; `O=C1NS(=O)(=O)c2ccccc21`: “inactive”.
The entry for `Cc1cc(Nc2ccccc2)nc(N)n1` is “inactive”; for `Cc1ccc(S(=O)(=O)N(c2cccc(C)c2)C2CCS(=O)(=O)C2)cc1` (centres undefined) it is “inactive”.
Next, `COc1ccccc1-c1cc2nc(C)c(CCC(=O)NC3CCCCC3)c(C)n2n1`: “inactive”.
With `COc1cccc(-n2c(=S)sc3c(=O)n(-c4ccccc4C)c(SCC(=O)O)nc32)c1`, the Potency entry was “inactive”.
In the case of `CN(C)C(=O)CCc1ccc2c3c([nH]c2c1)[C@]1(C)[C@@H](C(=O)N2CCCCC2)C[C@H](CC(=O)NCCC2=CCCCC2)C(=O)N1CC3`, the Potency is 16.4 µM (active).
Next, `COc1ccc(NC(=O)c2ccco2)cc1NC(=O)c1ccc(C#N)cc1F`: “inactive”; `O=C(Nc1cccc(Cl)c1)c1cc(S(=O)(=O)N2CCCCC2)c[nH]1`: “inactive”.
In the case of `O=C(Nc1cccc(OCC(=O)N2CCOCC2)c1)C1CCCCC1`, the Potency entry is “inactive”.
Next, `Cc1c(Cl)cccc1NC(=O)NCc1ccc(C)n1C`: “inactive”; `CCC(=O)c1ccc(OCC(O)CN2C(=O)NC(C)(C)C2=O)cc1` (centres undefined): “inactive”; `Cc1cc(C)cc(NC(=O)C2CCN(c3nc(C)cc(C)n3)CC2)c1`: “inactive”.
For `CC1C(=O)Nc2ccc(S(=O)(=O)N3CCN(c4ccccc4F)CC3)cc2NC1=O` (centres undefined), the Potency is 20.6 µM (active).
With `CCOCCCNCc1cc(Br)ccc1OCC`, the Potency entry is “inactive”.
Next, `Cc1ccc(S(=O)(=O)CCC(=O)OCC(=O)NCCc2ccc(S(N)(=O)=O)cc2)cc1`: “inactive”; `COc1ccc2oc(=O)c(C(=O)NCc3ccccn3)cc2c1`: “inactive”.
Next, `O=C1CC(c2c(F)cccc2Cl)C(n2cncn2)C(O)=C1C1NCCc2ccccc21` (centres undefined): “inactive”; `COC(=O)C(C(=O)Nc1cccc(Cl)c1C)C1CCCC1` (centres undefined): “inactive”; `COc1ccc(N2CCN(C(=O)c3cccs3)CC2)cc1`: “inactive”.
Next, `Cc1ccccc1NC(=O)N1CCCC1C(=O)NCc1ccccc1` (centres undefined): “inactive”; `O=C(CNc1ccc(F)cc1F)NC(=O)NCc1ccco1`: “inactive”; `COc1ccc(NS(=O)(=O)c2cc(NC(=O)C3CCCCC3)ccc2N2CCOCC2)cc1`: 13 µM (active).
`NC(=O)C1CCN(C(=O)c2ccc(F)c(S(=O)(=O)N3CCOCC3)c2)CC1`: the Potency result was “inactive”.
The figure for `CCOC(=O)c1c(-c2cccc(C)c2)csc1NC(=O)c1c(-c2ccccc2)noc1C` is 23.1 µM (active).
The figure for `c1ccc(CNCc2ccc(CNCc3ccccc3)cc2)cc1` is 10.3 µM (active); for `Cc1ccc(NC(=O)[C@H](Cc2ccccc2)NC(=O)CC[C@H]2O[C@@H](n3ccc(=O)[nH]c3=O)[C@H](O)[C@@H]2O)cc1C` it is “inactive”; for `O=C(CSc1nc2[nH]ncc2c(=O)[nH]1)Nc1ccc(F)cc1` it is “inactive”.
On to `c1ccc2c(Nc3ccncc3)nc(-c3ccoc3)nc2c1`, for which the Potency was 20.6 µM (active).
Next, `Cc1nnc(SCc2cc(=O)c3cc(F)ccc3[nH]2)n1C`: “inactive”; `CC(=O)N[C@H]1[C@H]([C@H](O)[C@H](O)CO)OC(C(=O)O)=C[C@@H]1O`: “inactive”.
Next, `CCC1=NN2C(=N)/C(=C/c3cc(C)n(-c4ccccc4)c3C)C(=O)N=C2S1`: “inactive”; `CCCC(C(=O)n1nc(C)cc1C)C(NS(=O)(=O)c1ccc(C)cc1)c1ccccc1` (centres undefined): 23.1 µM (active).
On to `Cc1ccc(C)c(S(=O)(=O)Nc2cc(C)on2)c1`, for which the Potency entry was “inactive”.
For `COc1ccc2c(c1)c1nc3n(c(=O)c1n2CC(=O)Nc1ccccc1)CCS3`, the Potency result was “inactive”.
Next, `Cc1ccc2nc(/C(C#N)=C/c3ccc(-c4ccc(C(=O)OC(C)C)cc4)o3)[nH]c2c1`: 5.17 µM (active).
Take `COc1ccccc1C(=O)NC(=S)NC12CC3CC(CC(C3)C1)C2`: the Potency result was “inactive”.
The entry for `COC(=O)c1ccccc1NC(=O)CSc1nc2c(c(=O)[nH]1)CCC2` is “inactive”.
The entry for `CCC1(C)N(O)C(C)(C)C(c2ccc(OC)cc2)=[N+]1[O-]` (centres undefined) is “inactive”.
On to `O=C(Nc1cc(C(F)(F)F)ccc1Cl)c1cc2nc(-c3ccc4c(c3)OCO4)cc(C(F)(F)F)n2n1`, for which the Potency entry is “inactive”.
The entry for `O=C(O)c1cccc(NC(=S)N/N=C/c2c[nH]c3ccccc23)c1` is “inactive”; for `COCCNc1nc(N)c([N+](=O)[O-])c(NCCO)n1` it is “inactive”; for `Cc1ccc(CNC(=O)c2ccc3c(c2)S(=O)(=O)c2ccccc2C3=O)cc1` it is “inactive”.
On to `Cc1cc(OCCCN2CCN(Cc3ccccc3)CC2)ccc1[N+](=O)[O-]`, for which the Potency was 11.6 µM (active).
Next, `COC(=O)N1CN(C(=O)OC)CN(C(=O)OC)C1`: “inactive”; `O=C(CN(C(=O)c1csnn1)c1ccc(Br)cc1)NC1CCCC1`: “inactive”; `O=C(NCCCO)C(=O)Nc1c2c(nn1-c1ccccc1)CSC2`: “inactive”.
Take `CNCC(O)c1ccc(O)c(O)c1` (centres undefined): the Potency result is “inactive”.
Next, `O=C(O)c1cc(S(=O)(=O)NC2CCCc3ccccc32)ccc1O` (centres undefined): “inactive”.
In the case of `O=C1NN(c2ccccc2)C(=O)/C1=C/c1ccc(-c2cccc(C(=O)O)c2)o1`, the Potency result was “inactive”.
Turning to `CCOc1ccc(C2c3[nH]c4ccccc4c3CCN2Cc2cccn2-c2ncccn2)cc1` (centres undefined), the Potency is 13 µM (active).
`CN1C(=O)/C(=C/c2ccc(C(=O)NC3CCCC3)cc2)Oc2ccccc21`: the Potency was 10.3 µM (active).
With `CCOC(=O)c1nn(-c2ccccc2F)c2nc(Nc3ccccc3)cc(=O)n12`, the Potency result was “inactive”.
Turning to `Cc1ccc(-c2nn(-c3ccccc3)cc2CN(Cc2ccccc2)C(=O)CCC(=O)O)o1`, the Potency entry is “inactive”.
Next, `COc1ccc(OC)c(/C=N/NC(=O)c2ccc[n+](CC(=O)c3ccccc3)c2)c1`: “inactive”.
Next, `CCn1c(CNC(=O)C23CC4CC(CC(C4)C2)C3)nnc1SCC(=O)Nc1ccc(OC)cc1`: “inactive”; `CN(Cc1ccc(F)cc1Cl)S(=O)(=O)c1cccs1`: “inactive”; `Cc1cccc(N2CCN(C(=O)CCS(=O)(=O)c3ccc4c(c3)NC(=O)C(C)S4)CC2)c1C` (centres undefined): 25.9 µM (active).
As to `CCOC(=O)c1ccc(NC(=S)N2CCCC2)cc1`, the Potency result is “inactive”.
